Laboratory results from PubChem BioAssay AID1159580 (chemical genetic matrix, 2015).
In all, about 5,500 compounds went through this assay and about 2,000 (36%) were called active. Inconclusive results (about 18%) are left out. Rule as the data show it: active = normalized growth mostly below about 0.91 (no sharp cut-off); inconclusive = no clear call, values can overlap the other calls; inactive = mostly above about 0.92. The list shows a part of the results.

Assay: chemical genetic growth profiling, strain panel (AID 1159580);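 also: tested at 20 µM; growth read once vehicle control cultures reached saturation at 30 °C; 1 = growth at the plate median or of vehicle wells; lower values mean less growth of the strain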
Settings: S. cerevisiae deletion strains, growth OD

Measured: normalized growth

CCCCCCCC/C=C\CCCCCCCC(=O)NCCc1ccc(O)c(O)c1
active: locus YGR229C, strain SMI1, stronger effect = lower value 0.811 | locus YNL153C, strain GIM3, stronger effect = lower value 0.811
inactive: locus YAL040C, strain CLN3, stronger effect = lower value 1.01 | locus YCL061C, strain MRC1 (second series), stronger effect = lower value 0.987 | locus YDR363W, strain ESC2, stronger effect = lower value 0.981 | locus YER002W, strain NOP16, stronger effect = lower value 1 | locus YMR307W, strain GAS1, stronger effect = lower value 0.987 | locus YNL175C, strain NOP13, stronger effect = lower value 0.999 | locus YNL197C, strain WHI3, stronger effect = lower value 0.987 | locus YNL224C, strain SQS1, stronger effect = lower value 1.02 | locus YOR083W, strain WHI5 (second series), stronger effect = lower value 0.876 | locus YPL055C, strain LGE1, stronger effect = lower value 1 | locus YPL241C, strain CIN2, stronger effect = lower value 0.993
